Assay results reported in PubChem BioAssay (NCATS).
Calls of active or inactive are those of the source. No rule for the calls is given here.

Test system: HIV-1 nucleocapsid protein NCp7 (binding to TG oligonucleotide)
Assay: HIV Nucleocapsid (AID 346);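 also: potency is for inhibitors that block NC binding and lower polarization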
Conditions: HIV-1 NC / fluorescein-TGTGTGTG probe, fluorescence polarization
Outline: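 Reagents dispensed (10 nM TG4xF, 100 nM HIV-1 NC), plates spun, compounds pin-transferred, then incubated 1 hr at room temperature before FP imaging. Buffer: Hepes pH 7.5, 250mM NaCl, 1uM ZnCl2, 100 uM TCEP, 5 mM 2-mercaptoethanol.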
Potency is read from the fitted curve at half-maximal effect.

Row | SMILES | Potency
1 | CN(C)c1ncc2nc(-c3ccc(Cl)cc3)c(=O)n(C[C@H]3CCCO3)c2n1 | > 20 µM (inactive)
2 | Cc1noc(C)c1C(=O)N1CCC[C@@]2(CCN(c3ccccn3)C2)C1 | > 20 µM (inactive)
3 | O=C(Oc1ccccc1)N1CCC2(CCCN(c3ncccn3)C2)CC1 | > 20 µM (inactive)
4 | COc1ncc2nc(C)c(=O)n(-c3ccccc3)c2n1 | > 20 µM (inactive)
5 | Cc1cnc(CNc2ncncc2-c2ccccc2CN(C)C)cn1 | > 20 µM (inactive)
6 | CN1CCN(c2ncc3nc(-c4cccs4)c(=O)n(Cc4cccs4)c3n2)CC1 | > 20 µM (inactive)
7 | COc1cccc(Cn2c(=O)c(C)nc3cnc(Oc4ccccc4)nc32)c1 | > 20 µM (inactive)
8 | O=C(c1ccncc1)N1CCC2(CCCN(Cc3ccccc3)C2)CC1 | > 20 µM (inactive)
9 | COc1ccc(C(=O)N2CCC[C@@]3(CCN(CC(C)C)C3)C2)cc1 | > 20 µM (inactive)
10 | COc1cccc(-c2cc(NCc3ccccc3OC)ncn2)c1 | > 20 µM (inactive)
11 | Cc1ccccc1-c1cncnc1N1CCN(C)CC1 | > 20 µM (inactive)
12 | Cc1nc2cnc(Nc3ccccc3)nc2n(CCc2ccccc2)c1=O | > 20 µM (inactive)
13 | COc1ccc(Nc2ncc3nc(-c4cccs4)c(=O)n(Cc4cccc(OC)c4)c3n2)cc1 | 16 µM (inactive)
14 | COCCn1c(=O)c(-c2ccccc2)nc2cnc(Nc3cccc(OC)c3)nc21 | > 20 µM (inactive)
15 | O=C(c1cnccn1)N1CCC[C@@]2(CCN(c3ccncc3)C2)C1 | > 20 µM (inactive)
16 | CC(C)CN1CCCC2(CCN(C(=O)c3cccc(F)c3)CC2)C1 | > 20 µM (inactive)
17 | Cc1cccc(CNc2ccnc(-c3ccc(C(=O)N(C)C)cc3)n2)c1 | > 20 µM (inactive)
18 | COCC(=O)N1CCC2(CC1)CCN(c1ncccn1)CC2 | > 20 µM (inactive)
19 | O=S(=O)(c1ccccc1)N1CCC[C@@]2(CCN(c3ccncc3)C2)C1 | > 20 µM (inactive)
20 | O=C(c1csnn1)N1CCC2(CC1)CCN(C(c1ccccc1)c1ccccc1)CC2 | > 20 µM (inactive)

Row | SMILES | Potency
21 | COc1ccc(-n2c(=O)c(-c3cc(F)cc(F)c3)nc3cnc(N(C)C)nc32)cc1 | > 20 µM (inactive)
22 | CN1CCN(c2ncc3nc(-c4ccc(Cl)cc4)c(=O)n(C4CC4)c3n2)CC1 | > 20 µM (inactive)
23 | N#CCCn1c(=O)c(-c2cccs2)nc2cnc(N3CCNCC3)nc21 | 16.4 µM (inactive)
24 | COc1ccc(C(=O)N2CCC[C@@]3(CCN(Cc4ccncc4)C3)C2)cc1 | > 20 µM (inactive)
25 | COc1cccc(Nc2ncc3nc(-c4ccc(Cl)cc4)c(=O)n(C4CC4)c3n2)c1 | > 4 µM (inactive)
26 | CCNc1ncc2nc(-c3cc(F)cc(F)c3)c(=O)n(C)c2n1 | > 20 µM (inactive)
27 | CN1CCN(c2nc(-c3ccc(N(C)C)cc3)nc3ccccc23)CC1 | > 20 µM (inactive)
28 | O=c1cnc2cnc(Nc3ccccc3)nc2n1C[C@H]1CCCO1 | > 20 µM (inactive)
29 | O=c1c(-c2ccc(F)cc2)nc2cnc(Oc3ccccc3)nc2n1C1CC1 | > 20 µM (inactive)
30 | COc1ccc2[nH]cc(CCNc3cc(-c4ccccc4CN(C)C)ncn3)c2c1 | > 20 µM (inactive)
31 | COCC(=O)N1CCC2(CC1)CN(c1ccccn1)C2 | > 20 µM (inactive)
32 | COc1ccc(-n2c(=O)c(-c3ccc(Cl)cc3)nc3cnc(N(C)C)nc32)cc1 | > 20 µM (inactive)
33 | Cc1noc(C)c1-c1ccc2ncnc(N3CCN(C)CC3)c2c1 | > 20 µM (inactive)
34 | CC(C)CN1CCC2(CC1)CCN(C(=O)c1cccn1C)CC2 | > 20 µM (inactive)
35 | CN(C)c1ccc(-c2nccc(NCc3cccs3)n2)cc1 | > 20 µM (inactive)
36 | COCCn1c(=O)c(C)nc2cnc(Oc3ccc(OC)cc3)nc21 | > 20 µM (inactive)
37 | COCCn1c(=O)c(-c2ccc(Cl)cc2)nc2cnc(Nc3ccccc3)nc21 | > 20 µM (inactive)
38 | O=C(Nc1ccccc1)N1CC[C@@]2(CCCN(C(=O)c3cnccn3)C2)C1 | > 20 µM (inactive)
39 | COc1ccc(CNc2ncnc3ccc(-c4ccccc4C#N)cc23)c(OC)c1 | > 20 µM (inactive)
40 | COc1ccc2[nH]cc(CCNc3ncnc4ccc(-c5ccc6c(c5)OCO6)cc34)c2c1 | > 20 µM (inactive)
